This is a sample that favours compounds with a hit; in the whole collection about 4.2% have one here.
NALP1 yeast inh: inhibitors of NALP1 inflammasome in yeast; S. cerevisiae NALP1/ASC/caspase-1 growth, X-gal OD620, 72 h; actives 0.61% (n = 280,000); AID 2071; inhibition, % at 10 µM; in the data active = inhibition mostly above about 24%, no sharp cut-off; inactive = mostly below about 32%
tim10-1 inh: growth inhibitors of tim10-1 mutant yeast. AID 463190. inhibition, % at 20 µM. S. cerevisiae tim10-1 ts strain growth, BacTiter-Glo, 24 h. actives 2.2% (n = 330,000);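 active = inhibition of at least 40%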;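 note: mutant grown at 25 °C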
tim23-1 inh: growth inhibitors of tim23-1 mutant yeast. S. cerevisiae tim23-1 growth, BacTiter-Glo luminescence, 24 h. inhibition, % at 20 µM. actives 1.3% (n = 330,000). AID 463212;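 active = growth inhibition of the mutant yeast at or above 50%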;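 note: temperature-sensitive mutant grown at 25 °C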
TIM10 inh: inhibits growth of TIM10 yeast strain. S. cerevisiae TIM10 strain growth, BacTiter-Glo luminescence, 24 h. inhibition, % at 10 µM. actives 1.4% (n = 330,000). AID 463195;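 active = inhibition of 40% or more at the single tested concentration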;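 note: wild-type TIM10 isogenic control strain grown at permissive 25 °C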
V-ATPase pH: alters yeast V-ATPase proton transport | response, % at 10 µM | S. cerevisiae, pHLuorin cytosolic pH fluorescence | actives 0.37% (n = 350,000) | AID 504577; in the data active = response mostly above about 7.3%, no sharp cut-off; inactive = mostly below about 5.4%; note: actives read high
NALP3 yeast inh: inhibitors of NALP3 inflammasome in yeast. Yeast reconstituted NLRP3/ASC/caspase-1, beta-gal luminescence, 24 h. inhibition, % at 10 µM. actives 0.39% (n = 330,000). AID 2825;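 active = inhibition of 50% or more; inactive = inhibition below 50%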
tim10-1 conf: confirmation of tim10-1 mutant yeast growth inhibitors; actives 56% (n = 7,400); S. cerevisiae tim10-1 ts strain growth, BacTiter-Glo, 24 h; shares compounds with tim10-1 inh; inhibition, % at 20 µM; AID 463213;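 active = inhibition of yeast growth at or above a set limit in either of two repeat tests at 20 µM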;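 note: tim10-1 mutant grown at permissive 25 °C to find synthetic lethal compounds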
Each line names hits and unclear results; the compound was inactive in the other large screens (follow-up assays come after a bar, where shown).

CCOC(=O)C(NCCOC)(NC(C)=O)C(F)(F)F (configuration not stated)	none
Cc1cccc(NC(=O)/C(C#N)=C/c2ccccc2O)n1	none
O=C(O)c1ccc(C=C(c2nc3ccccc3s2)c2nc3ccccc3s2)cc1	tim10-1 inh 59 | tim10-1 conf 45
Cc1ccc(S(=O)(=O)Nc2ccccc2F)cc1C(=O)NCc1ccco1	none (no result: NALP1 yeast inh)
O=C1C2ON(c3ccc(Cl)cc3)C(c3ccco3)C2C(=O)N1c1ccccc1 (configuration not stated)	tim10-1 inh 43.6 | tim10-1 conf 35.4
Cn1cccc1C(=O)NC(=O)COC(=O)c1ccc(S(C)(=O)=O)c([N+](=O)[O-])c1	tim10-1 inh 40.9 (no result: NALP1 yeast inh) | tim10-1 conf 32.5
COC(=O)c1ccccc1NC(=O)Nc1cccc(C)n1	none
C=CCNS(=O)(=O)NC(=O)C1=C(N2CCCC2)COC1=O	none (no result: NALP1 yeast inh)
COc1cc(C(=O)Nc2ccc3nc(N4CCOCC4)sc3c2)cc(OC)c1OC	tim10-1 inh 41 (no result: NALP1 yeast inh) | tim10-1 conf inactive
CCCCn1c(N)c(N(CC(C)C)C(=O)c2cc3c(s2)CCCCC3)c(=O)[nH]c1=O	none (no result: NALP1 yeast inh)
CCCc1nc2ccccc2n1CCOc1ccccc1	none
COc1ccc(C(CNC(=O)c2oc3cc(Br)ccc3c2C)N2CCCCC2)cc1 (configuration not stated)	tim10-1 inh 42.0 | tim10-1 conf inactive
CCOC(=O)C1=NNC(C(=O)c2ccc(C)cc2)C1c1ccc(OC)cc1 (configuration not stated)	tim10-1 inh 41.1 | tim10-1 conf inactive
CCOc1cc(/C=N/O)cc(Br)c1OCc1ccc(Cl)cc1	tim10-1 inh 54 | tim10-1 conf inactive
CC1CCCCN1C(=O)c1cccc(NC2=C(Cl)C(=O)N(Cc3ccccc3)C2=O)c1 (configuration not stated)	tim10-1 inh 51 (no result: NALP1 yeast inh) | tim10-1 conf 35
Cc1ccccc1C1C(C#N)=C2NC(=O)c3c(sc4c3CCCCC4)N2C2=C1C(=O)CC(C)(C)C2 (configuration not stated)	tim10-1 inh 45.9 (no result: V-ATPase pH) | tim10-1 conf 31.8
Cc1ccccc1CN1C(=O)/C(=C\c2ccc(C(=O)NCCN3CCOCC3)cc2)Sc2ccccc21	tim10-1 inh 45 | tim10-1 conf inactive
O=C(CSc1ccccn1)N1CCN(c2cccc(Cl)c2)CC1	tim10-1 inh 43 | tim10-1 conf inactive
COc1cccc2[nH]c3c(N4CCC(C)CC4)ncnc3c12	tim10-1 inh 41.5 | tim10-1 conf inactive
CN(C)CCCN(C(=O)CCSc1ccccc1)c1nc2cc3c(cc2s1)OCO3	none
COCCCNC(=O)c1c(N)n(/N=C/c2cccs2)c2nc3ccccc3nc12	tim10-1 inh 42 | tim10-1 conf inactive
Cc1cccc(C(=O)O/N=C/c2c(N3CCOCC3)n(C)c3ccccc23)c1	tim10-1 inh 41 (no result: V-ATPase pH) | tim10-1 conf inactive
O=C(c1ccoc1)N1CCN(c2cc(-c3ccccc3)nc3cc(-c4ccc(Br)cc4)nn23)CC1	none (no result: NALP1 yeast inh, tim10-1 inh, tim23-1 inh, TIM10 inh, NALP3 yeast inh)
COc1cccc(CNc2nc3nc(C)c(Cl)c(C)n3n2)c1	tim10-1 inh 48 | tim10-1 conf 29
Cc1ccc(Cl)c(OCC(=O)NC2CCN(Cc3ccccc3)CC2)c1	tim10-1 inh 67.9 (no result: NALP1 yeast inh) | tim10-1 conf inactive
CCOC(=O)c1ccccc1NC(=O)CN1C(=O)NC(C)(CCc2ccccc2)C1=O (configuration not stated)	none (no result: NALP1 yeast inh)
CCN(CC)C(=O)c1c2c(nc3ccccc13)-c1ccccc1CC2	tim10-1 inh 42 | tim10-1 conf inactive
CC(C)(C)C(=O)CSc1ccc(S(=O)(=O)N2CCN(Cc3ccccc3)CC2)cn1	tim10-1 inh 42 (no result: NALP1 yeast inh) | tim10-1 conf 36
CCCCN(Cc1ccco1)C(=O)C1CCCN(c2ncnc3c2nc2n3CCCCC2)C1 (configuration not stated)	tim10-1 inh 41 | tim10-1 conf inactive
CC1(c2cccc(Br)c2)NC(=O)N(CC(=O)Nc2ccc3c(c2)OCCO3)C1=O (configuration not stated)	none (no result: NALP1 yeast inh)
COC(=O)c1ccccc1NC(=O)COC(=O)CO/N=C(\C)c1ccc2c(c1)OCO2	none
O=C(NCc1nc2ccccc2[nH]1)C1=C[C@H](c2ccc3c(c2)OCO3)C[C@H](OCCCCO)O1	none
Nc1nc(-c2cccnc2)nc2sc3c(c12)CCCC3	tim10-1 inh 52 | tim10-1 conf 33
CCCCN=c1scc(-c2ccc3c(c2)NC(=O)CO3)n1N=C1CCCC1	tim10-1 inh 44 | tim10-1 conf inactive
Cc1cccc(NC(=S)NNC(=O)c2csc(C(C)C)c2)c1	tim10-1 inh 44 | tim10-1 conf inactive
COC(=O)c1ccsc1NC(=O)CCS(=O)(=O)c1ccccc1	tim10-1 inh 42 | tim10-1 conf inactive
CC1(C)SC(=S)N(NC(=O)Nc2ccccc2)C1N(O)C(=O)Nc1cccc2ccccc12 (configuration not stated)	tim10-1 inh 42 | tim10-1 conf inactive
O=C(Nc1ccccc1Cl)C(Cl)C(=O)c1ccccc1 (configuration not stated)	tim10-1 inh 42 | tim10-1 conf 31
COc1ccc(CCNC(=O)c2ccc(S(=O)(=O)N3CCCCC3)cc2)cc1	none (no result: NALP1 yeast inh)
O=C(c1cc2c(=O)n3ccccc3nc2s1)N1CCN(Cc2ccc3c(c2)OCO3)CC1	tim10-1 inh 43.1 | tim10-1 conf inactive
COc1ccc(N=N/C(C(C)=O)=C(/C)O)cc1	none
COc1ccc(NS(=O)(=O)c2ccc3nc(COc4ccc(Cl)c(C)c4)[nH]c3c2)cc1	none
CCN(CC)c1ccc(CNCc2cccs2)cc1	none
O=C(NC(=S)N1CCCCCC1)c1ccccc1Cl	none
CN(C)c1nc(OCCOC(=O)COc2ccc(Cl)cc2Cl)nc(N(C)C)n1	none
CCSc1nnc2ccc(-c3ccc(C)cc3)nn12	tim10-1 inh 45 | tim10-1 conf inactive
CCN(CC)S(=O)(=O)c1ccc(N2CCN(CCOc3ccc(OC)cc3)CC2)nc1	none
COc1cc(C(=O)NN=Cc2ccc(N(C)C)cc2)cc(OC)c1OC	none (no result: NALP1 yeast inh, tim10-1 inh, tim23-1 inh, TIM10 inh, NALP3 yeast inh)
OCCCNc1nc(-c2ccccc2)c2cc(Br)ccc2n1	tim10-1 inh 48 | tim10-1 conf 36
CC(=O)Nc1cccc(NC(=O)c2cccc3cccnc23)c1	none
CC1(C)CC(=O)C2=C(C1)OC1=C(C(=O)CC(C)(C)C1)C2c1ccc(O)c([N+](=O)[O-])c1	none
COc1cccc(NC(=S)N/N=C2/CCCCc3ccccc32)c1	none (no result: tim10-1 inh, tim23-1 inh, TIM10 inh, NALP3 yeast inh)
Cc1cccc(N=C2Sc3nc4c(C)c(C)ccc4cc3CN2CCN2CCOCC2)c1	tim10-1 inh 53 | tim10-1 conf 37
CC(=O)Nc1ccc(Oc2nc(-c3cccnc3)nc3sc4c(c23)CCCC4)cc1	none (no result: NALP1 yeast inh)
Cc1ccc2c(nc3s/c(=C\c4ccc(-c5ccccc5C(=O)O)o4)c(=O)n32)c1C	tim10-1 inh 46 | tim10-1 conf inactive
